Assay outcomes deposited in PubChem by National Center for Advancing Translational Sciences (NCATS).
HEK293 tox – Cytotoxic Profiling in HEK 293 Cell Line of Diverse Libraries Using Quantitative High-Throughput Screening; HEK 293 viability, ATP luminescence (CellTiter-Glo), 48-72 h; Potency, µM (titrated, usually from 115 µM), inactives show at the top dose activity change, negative = cytotoxicity, usual class: inhibitors; 94,000 tested, 6.6% active; AID 1345083, 2018; further: nearly all actives have a fitted effect of over 60% in size
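ATP-coupled CellTiter-Glo luminescence served as viability read-out, recorded 10 min after reagent addition at room temperature. HEK 293 cells, 250 cells/well, had been incubated with pintool-transferred compound for 48 or 72 hr at 37 degree Celsius.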
NIH3T3 tox – Cytotoxic Profiling in NIH 3T3 Cell Line of Diverse Libraries Using Quantitative High-Throughput Screening. NIH 3T3 viability, CellTiter-Glo ATP luminescence, 48-72 h. Potency, µM (titrated, usually from 96.7 µM), without a hit: at the highest dose activity change, negative = cytotoxicity, actives largely listed as inhibitors. 94,000 tested, 4.3% active; further: nearly all actives have a fitted effect of over 55% in size
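ATP-dependent luminescence (CellTiter-Glo) served as the viability signal for NIH 3T3 cells treated with compound for 48 or 72 hr at 37 °C.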
NPR1 antag – Natriuretic polypeptide receptor (hNpr1) antagonism - Primary qHTS | AID 1347048, 2019 | HEK293 hNpr1 GloSensor cGMP, ANP-stimulated luminescence | 76,000 tested, 1.6% active | Potency, µM (doses to about 46.3 µM), for the others: at the top dose activity change, negative = inhibition, usual class: inhibitors; calls by dose curve; further: nearly all actives have a fitted effect of over 60% in size
Target sequence (P16066 whole entry, looked up): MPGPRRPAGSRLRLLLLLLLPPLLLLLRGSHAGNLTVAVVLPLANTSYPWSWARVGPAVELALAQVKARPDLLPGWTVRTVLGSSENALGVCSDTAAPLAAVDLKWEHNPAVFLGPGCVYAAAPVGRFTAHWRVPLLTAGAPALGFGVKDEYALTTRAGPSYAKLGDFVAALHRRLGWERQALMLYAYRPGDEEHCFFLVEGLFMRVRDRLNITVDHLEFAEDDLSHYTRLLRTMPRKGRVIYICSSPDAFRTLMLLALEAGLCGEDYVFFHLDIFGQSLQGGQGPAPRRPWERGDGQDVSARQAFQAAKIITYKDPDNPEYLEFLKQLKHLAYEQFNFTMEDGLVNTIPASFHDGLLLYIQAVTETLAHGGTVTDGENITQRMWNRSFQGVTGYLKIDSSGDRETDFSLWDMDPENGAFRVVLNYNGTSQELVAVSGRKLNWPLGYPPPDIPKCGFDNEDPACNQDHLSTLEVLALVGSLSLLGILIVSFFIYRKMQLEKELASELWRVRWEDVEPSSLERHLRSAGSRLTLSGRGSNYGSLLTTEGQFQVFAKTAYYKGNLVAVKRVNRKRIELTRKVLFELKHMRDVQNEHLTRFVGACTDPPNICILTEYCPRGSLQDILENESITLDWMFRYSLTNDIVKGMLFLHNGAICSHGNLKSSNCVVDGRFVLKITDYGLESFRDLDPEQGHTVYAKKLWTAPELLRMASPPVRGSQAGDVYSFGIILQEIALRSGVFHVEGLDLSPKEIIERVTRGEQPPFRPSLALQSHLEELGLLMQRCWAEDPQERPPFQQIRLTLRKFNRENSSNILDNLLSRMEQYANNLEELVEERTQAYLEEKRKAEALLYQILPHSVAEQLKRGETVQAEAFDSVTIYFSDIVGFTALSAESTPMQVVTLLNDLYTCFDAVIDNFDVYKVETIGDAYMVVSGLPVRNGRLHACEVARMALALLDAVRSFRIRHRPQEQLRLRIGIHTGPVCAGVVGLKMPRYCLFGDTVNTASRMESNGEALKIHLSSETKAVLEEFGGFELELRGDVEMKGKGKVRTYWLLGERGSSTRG
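Compound pre-incubated 30 min at room temperature on GloSensor-loaded HEK293 cells stably carrying hNpr1 and the pGS-40F cGMP biosensor. Stimulation uses hNppA at 0.1 nM final; luminescence is taken at baseline and 20 min post-agonist.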
FLuc inh – Firefly luciferase inhibition profiling of diverse chemical library using quantitative high-throughput screening; Potency, µM (titrated, usually from 115 µM), usual class: inhibitors; Luciferin 4-monooxygenase (Photinus pyralis), P08659; 76,000 tested, 2.5% active; purified P. pyralis luciferase, luminescence, biochemical; AID 1347043, 2019; further: nearly all actives have a fitted effect of over 65% in size
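Luminescence read by CCD imager after adding enzyme (10nM final) to wells holding compound, titrated in qHTS. Substrates 10uM each D-luciferin and ATP; buffer 50mM Tris acetate pH 7.5, 10mM Mg acetate, Tween-20, BSA.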
GPT2 inhibitor – Primary qHTS assay for inhibitors of Glutamate pyruvate transaminase 2 (GPT2). Alanine aminotransferase 2 (Homo sapiens), Q8TD30. AID 1671188, 2021. Potency, µM (top dose mostly 57.7 µM), for the others: at the highest dose activity change, negative = inhibition, usual class: inhibitors. Recombinant GPT2, coupled pyruvate oxidase/HRP Amplex Red fluorescence. 100,000 tested, 0.25% active; further: nearly all actives have a fitted effect of over 60% in size
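Inhibition is scored from Amplex Red fluorescence generated when pyruvate oxidase and HRP act on pyruvate released by GPT2. Reactions contain 10ng/uL enzyme, 250uM a-KG and 2mM L-alanine and run 30 min at room temperature.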
* hit, by the source's call; i = inactive; ? = inconclusive; · = no result given; [ ] = another dose, or the depositor's remark. A selection: hits, their analogues and other compounds. The true share with any hit is near 10%. Unless noted, the call rests on the fitted dose curve; in most records, active means well fitted curve in the direction sought with a large enough effect; inconclusive means small, poorly fitted or top-dose-only effect, or another doubt; inactive means no such curve, though single readings can be large; an effect the other way counts as inactive or inconclusive. On the % scale 0 is the no-effect control and ±100 the full control effect; potency means the concentration at half of the fitted maximal effect.

SMILES | HEK293 tox | NIH3T3 tox | NPR1 antag | FLuc inh | GPT2 inhibitor
CN1C[C@H](O)C[C@H]1c1nc(-c2ccc3c(c2)OCO3)no1 | -25.3%[230 µM] | -21.4%[230 µM] | -13.6%[70.6 µM] | 28.2µM* | -3.7%[88.5 µM]
CC(C)CC1=NS(=O)(=O)c2cc(NC(=O)C3CC3)ccc2N1c1ccccc1 | ? | ? | 0.4% | i | i
CN(C)S(=O)(=O)N1CCC(F)(c2nc(-c3ccccc3)no2)CC1 | ? | -18.1% | ? | ? | i
c1ccc2cc(-c3noc([C@@H]4Cc5nc[nH]c5CN4CC4CCCCC4)n3)ccc2c1 | 70.8µM* | 50.1µM* | -16.8%[70.6 µM] | ? | 3.4%[88.5 µM]
CCOC(=O)[C@@H]1CN(C(=O)c2ncoc2-c2ccccc2)[C@H]2c3ccc(OC)cc3O[C@@H]12 | ? | -29.3% | · | · | ·
Cc1cc(NC(=O)Cn2c(-c3cccc(Cl)c3)nc(C)c(CCO)c2=O)no1 | ? | ? | -0.7% | i | i
CS(=O)(=O)N1CCCN(C(=O)NCCc2ccccc2)CCNC(=O)CC1c1ccccc1 (centres undefined) | 2.1% | 1.8% | 4.6% | i | ?
COc1ccccc1Nc1ccnc(N2CCN(C(=O)Nc3ccc(Cl)cc3)CC2)n1 | 39.8µM* | 39.8µM* | · | · | i
Cc1ccc(-c2ccc(CN)cc2)cc1Cl | 31.6µM* | 31.6µM* | · | · | -11.0%[88.5 µM]
COc1ccc(-c2cc(CC3(NCc4ccccc4)COC3)no2)cc1 | 100µM* | ? | 5.1%[70.6 µM] | i | 2.2%[88.5 µM]
CCNC(=O)N1CCCC(c2noc(COc3ccccc3F)n2)C1 (centres undefined) | -3.9% | -16.6% | 1.2% | 35.5µM* | i
O=C(OCc1ccccc1)N1CCOCC12CCN(Cc1ccccc1)CC2 | 25.1µM* | ? | -14.5%[70.6 µM] | i | i
NCc1cccc(-c2cccc(Cl)c2)c1 | ? | 89.1µM* | · | · | -8.6%[88.5 µM]
COCCCNc1nc2c([S+](=O)([O-])c3ccc(Cl)cc3)nnn2c2ccccc12 | i | -4.4% | · | · | -13.5%
COCCOCc1nc(C2CCN(C(=O)NCC(C)C)CC2)no1 | 4.6% | 4.4% | 3.2% | i | i
Cc1cnc(CC2CCN(C(=O)C(C)c3ccccc3)CC2)n1Cc1ccc(F)cc1 (centres undefined) | 35.5µM* | ? | -3.0% | i | -13.2%
O=C1CCN(Cc2cccc(F)c2)CCCC(c2nc(-c3cccnc3)no2)CCN1 (centres undefined) | 79.4µM* | ? | 2.0% | i | -4.5%
CC(C)c1ccc([S+](=O)([O-])c2nnn3c2nc(NCc2ccncc2)c2ccccc23)cc1 | 50.1µM* | 39.8µM* | · | · | i
Cc1ccc(C(=O)N2CCC(n3cc(-c4nc(-c5ccccc5)no4)nn3)C2)s1 (centres undefined) | ? | -12.6% | ? | i | i
Cn1ccc(C(=O)N2CCC3(CC2)OC(=O)N(Cc2ccccc2)C3(C)c2ccccc2)n1 (centres undefined) | -1.0% | 35.5µM* | -1.9% | i | i
O=C(c1ccccc1)N1CCC(C(=O)N2CCC(c3nc4ncccc4[nH]3)C2)CC1 (centres undefined) | -2.9% | -9.7% | · | · | i
CCCNC(=O)[C@@H]1Cc2cn(Cc3nccn3C)c3cccc(c23)[C@H](CC(C)C)N1 | 44.7µM* | 100µM* | -2.4%[70.6 µM] | i | -3.1%[88.5 µM]
COc1ccccc1Nc1ccnc(N2CCCC(C(=O)NCc3ccc(Cl)cc3)C2)n1 (centres undefined) | 11.2µM* | ? | · | · | i
O=C(NCc1cccc(C(F)(F)F)c1)C1CCc2nnc(C3CCN([S+](=O)([O-])c4ccccc4Cl)CC3)n21 (centres undefined) | ? | ? | · | · | -3.5%
Cc1noc(C)c1-c1cc2c(c(-c3ccc(CO)cc3)c1)C(=O)N(C)C2 | ? | 79.4µM* | 4.4%[70.6 µM] | i | 2.2%[88.5 µM]
Cc1cccc(-c2noc([C@@H]3Cc4nc[nH]c4CN3C(=O)NC3CCCCC3)n2)c1 | ? | 70.8µM* | -4.7%[70.6 µM] | 39.8µM* | i
CCNC(=O)C1CCN(Cc2nc(-c3cccc(Oc4ccccc4)c3)oc2C)C1 (centres undefined) | ? | ? | -0.1% | i | i[11.5 µM]
